# Screening data: PubChem, National Center for Advancing Translational Sciences (NCATS)
# Many of the other results were omitted from the sample, so hits are more common in it than they were.
# Vaccinia Venus – inhibitors of vaccinia virus (Venus reporter) | 330,000 tested, 0.46% active | Vaccinia virus Venus reporter expression, fluorescence | Potency, µM (highest dose often 36.5 µM), inactives show at the highest dose activity change, negative = inhibition, most hits filed as inhibitors; calls by dose curve; tested in A549 cells; note: potency is the fitted concentration of half-maximal effect; % is set by controls: 0 for no effect and ±100 for the full control effect; nearly all actives have a fitted effect of over 30% in size
# Marburg entry inh – Marburg virus entry inhibition. 300,000 tested, 1.8% active. Marburg virus pseudotyped entry inhibition, cell reporter. Potency, µM (highest dose often 37.8 µM), for the others: at the highest dose activity change, negative = inhibition, hits mostly inhibitors; calls by dose curve; tested in HEK293 cells; note: potency is the fitted concentration of half-maximal effect; % is set by controls: 0 for no effect and ±100 for the full control effect
# Cycloheximide cs – counter-screen hit for Shiga toxin inhibitors, cycloheximide; AID 2314; max response, %; cell reporter, cycloheximide protein synthesis inhibition counterscreen; 300,000 tested, 12% active; in the data active = max response mostly above about 13%, no sharp cut-off; inactive = mostly below about 14%; note: read at 38.3 µM for the half of the compounds with a filed dose; 0% is about no effect
# Shiga toxin inh – blocks Shiga toxin action in Vero cells; 290,000 tested, 9.2% active; inhibition, % at 38.7 µM; Vero cells, Shiga toxin protein synthesis inhibition reporter; in the data active = inhibition mostly above about 28%, no sharp cut-off; inactive = mostly below about 43%; note: 0% is about no effect
# Vaccinia mCherry – vaccinia inhibition (mCherry reporter); Potency, µM (doses to about 36.5 µM), for inactives: at the top dose activity change, negative = inhibition, hits mostly inhibitors; Vaccinia virus mCherry reporter infection, fluorescence; 310,000 tested, 0.63% active; AID 720579; calls by dose curve; tested in A549 cells; note: potency is the fitted concentration of half-maximal effect; % is set by controls: 0 for no effect and ±100 for the full control effect; nearly all actives have a fitted effect of over 35% in size
# LASV entry inh – inhibitors of Lassa virus binding or cell entry; Lassa virus pseudotype entry inhibition, cell reporter; AID 540256; 300,000 tested, 1.2% active; Potency, µM (highest dose often 37.9 µM), for the others: at the highest dose activity change, negative = inhibition, hits mostly inhibitors; calls by dose curve; tested in HEK293 cells; note: potency is the fitted concentration of half-maximal effect; % is set by controls: 0 for no effect and ±100 for the full control effect; nearly all actives have a fitted effect of over 50% in size
# An asterisk follows results filed as active; i = inactive; ? = inconclusive; . = no result shown; + = active, no number; [ ] = remark or other dose.
SMILES,Vaccinia Venus,Marburg entry inh,Cycloheximide cs,Shiga toxin inh,Vaccinia mCherry,LASV entry inh
N#Cc1ccc(OCc2nnc(SCC(=O)N3CCCc4ccccc43)n2-c2ccccc2)cc1,.,18.3µM*,0.4,-11.8,.,25.9µM*
O=C(NCc1ccccc1)NC1(C(=O)Nc2ccc3c(c2)OCCO3)CCCCC1,.,?,30.1*,70.8*,.,-5.6%
CC(C)Cn1c(CCNC(=O)c2ccco2)nc2ccccc21,.,.,31.4*,116.6,.,.
COc1ccc(/C=C(/NC(=O)c2ccccc2)c2nc3ccccc3[nH]2)cc1OC,-20.8%,1.3%,23.8,-10.2,-19.8%,?
CN1CCN(C(=O)Nc2cccc(Cl)c2)c2cccnc21,1.3%,1.5%[46.1 µM],.,.,-0.1%,4.8%[46.1 µM]
CC(=O)c1cccc(NC(=O)C(Sc2ncnc3ccccc23)c2ccccc2)c1 (stereo not drawn),-4.7%,-21.4%,8.0*,9.3,-23.6%,1.5%
CSCC[C@@H](CO)NC(=O)c1ccc2nc(C3CCCCC3)oc2c1,.,.,-3.4,-3.4,.,.
C=CCC(Nc1ccccc1)c1ccc(OC)c(OC)c1 (stereo not drawn),.,.,-2.1,7.0,.,.
COc1ccc(/C=C/C(=O)NCC2Cc3cc(Cl)cc(-c4ncccn4)c3O2)cc1 (stereo not drawn),-7.1%,.,.,.,-8.5%,.
CCCCOC(=O)c1ccc(NC(=O)Cc2coc3c(C)c(C)ccc23)cc1,-7.2%,-28.2%[46.1 µM],.,.,i,-9.0%[46.1 µM]
C/C(=N\NC(=O)c1nc2ccccn2c1C)c1cccc([N+](=O)[O-])c1,-7.7%,2.4%[46.1 µM],12.4,-0.5,-5.3%,?
Clc1ccc(OCCSc2ncccn2)c2ccccc12,.,13.5%,38.6*,90.9*,.,22.0%
Cc1ccc2nc(N3C(=O)C(O)=C(C(=O)c4ccco4)C3c3ccc(O)cc3)sc2c1 (stereo not drawn),.,.,15.7*,34.6,.,.
Fc1cccc(-c2cc3nc4c(c(N5CCC6(CC5)OCCO6)n3n2)CCCC4)c1,0.0%,?,28.3*,107.8*,i,2.6%
CC(C)C[C@H]1COc2c(Cl)cccc2S(=O)(=O)N1Cc1ccc(Cl)cc1,.,.,.,.,.,-13.7%[46.1 µM]
COc1ccc(NC(=O)c2ccc(COCC(F)(F)F)cc2)cc1OC,-25.3%,?,-0.9,1.6,i,0.2%
Cc1cnc(-n2ncc(C(=O)NCC3COCCO3)c2C2CC2)nc1-c1cccs1 (stereo not drawn),-8.0%,.,.,.,-18.0%,.
O=[N+]([O-])c1cccc(-c2ccc(/C=N/NC(=S)Nc3ccccc3)o2)c1,-16.6%,-5.8%,13.8*,16.2,.,-4.2%
CC(C)Cn1c(-c2cc(Br)ccc2F)nc2c1c(=O)[nH]c(=O)n2CC(C)C,-13.5%,?,-6.4,-9.5,-24.9%,?
N/C(=N\OC(=O)C12CC3CC(CC(C3)C1)C2)c1cccnc1,-8.4%,-3.7%,19.4*,17.4,i,3.3%
COc1ccc(/C=N/NC(=O)Cn2nnc3ccccc32)cc1OC,-4.7%,-0.1%,22.4*,32.1*,i,8.8%
COc1ccc(OCC(=O)NC2CCCCCCC2)cc1,-18.1%,?,26.6*,41.8*,i,7.1%[46.1 µM]
O=C(OCC(=O)N1CCCCCC1)c1n[nH]c(=O)c2ccccc12,0.4%,22.1%,-1.0,-13.9,-2.0%,10.1%
COC(=O)CC1(c2cccc3ccccc23)C(=O)c2ccccc2C1=O,2.82µM*,?,-3.9,-5.7,.,?
CCN(c1ccccc1)S(=O)(=O)c1cccc(C(=O)N(C)CCOc2ccccc2)c1,-22.0%,-28.1%,.,.,-15.3%,?
SMILES,Vaccinia Venus,Marburg entry inh,Cycloheximide cs,Shiga toxin inh,Vaccinia mCherry,LASV entry inh
Cc1ccc2[nH]c(C(=O)N/N=C/c3ccccc3C(=O)O)c(-c3ccccc3)c2c1,.,.,-6.0,-2.3,.,.
CCOC(=O)c1c(NC(=O)CCN2CCOCC2)sc(C)c1-c1ccccc1,-19.9%,?,1.6,-13.2,i,3.16µM*
C=C1CCC[C@]2(C)C[C@H]3OC(=O)C(CNCC(OC)OC)[C@H]3CC12 (stereo partly drawn),?,3.8%[46.1 µM],-5.1,-7.0,4.47µM*,19.6%[46.1 µM]
CCCCC(=O)Nc1ccc(Br)cn1,-2.0%,13.8%,21.9*,60.5,-2.6%,21.0%
O=C(c1ccc2nc(-c3ccco3)c(-c3ccco3)nc2c1)N1CCN(c2ccccc2)CC1,.,16.4µM*,-1.7,18.4,.,-22.0%
COc1ccc(-c2ccc(CCC(=O)O)n2-c2ccccc2O)cc1,-1.8%,-11.2%[46.1 µM],47.5*,78.7*,-8.4%,-7.0%[46.1 µM]
CCN1C(=O)[C@@H]2[C@H]3[C@H](O)[C@H](O)CC(=NNC(=O)OCc4ccccc4)[C@@H]3CC[C@H]2C1=O,.,-8.4%[14.2 µM],.,.,.,?
Cc1cccc(N(C)S(=O)(=O)c2nnc(NC(=O)C(C)(C)C)s2)c1,-10.1%,.,.,.,-13.4%,8.9%[46.1 µM]
C[N+]1=C(/C=N/O)CCCC1,.,2.4%,.,.,.,.
CC1(C)Nc2ccccc2C(=O)N1c1ccccc1,7.5%,9.5%[46.1 µM],18.5*,.,-0.9%,18.7%[46.1 µM]
O=C(c1cccc(Cl)c1)n1nc(-c2cccnc2)nc1NCc1ccccc1,-14.5%,4.8%[46.1 µM],.,.,-17.1%,?
O=C1NC(=O)N(c2ccccc2)C(=O)/C1=C\c1ccc2c3c(cccc13)CC2,.,.,2.5,11.7,.,.
O=C(c1c(F)cccc1F)N1CCCC(c2nc(-c3ccc(Cl)cc3)no2)C1 (stereo not drawn),.,.,1.5,-7.8,.,.
Cc1ccc(OCc2nnc(SCC(=O)c3cccs3)n2-c2ccccc2)cc1C,?,?,30.7*,72.5*,?,?
Cc1ccc(C(=O)N2CCC(C)CC2)cc1C,-16.4%,?,17.3*,35.1*,-20.7%,-3.4%
COC(=O)c1cc(S(=O)(=O)Nc2ccsc2C(=O)OC)oc1C,.,.,3.8,10.0,.,.
Cc1ccc(OCc2ccc(C(=O)Nc3nccs3)o2)cc1C,-0.2%,?,24.9*,46.9,?,-2.4%
COc1ccccc1Oc1ccc(N/C=C/C(=O)c2ccco2)cc1,-10.4%,19.5%[46.1 µM],50.4*,99.8*,-15.4%,?
Cc1ccc(NC(=O)c2ccc(F)cc2)nc1,-3.1%,.,1.7,-2.4,3.3%,.
Cc1ccc(C)c(Cn2c(=O)n(Cc3ccc(C(=O)NC4CCN(Cc5ccccc5)CC4)cc3)c(=O)c3ccccc32)c1,-11.8%,-7.1%[46.1 µM],.,.,-17.5%,3.2%[46.1 µM]
Cc1nc2ccccc2nc1OCc1cccc([N+](=O)[O-])c1,-5.4%,-19.8%[46.1 µM],-3.8,-6.2,i,-11.0%[46.1 µM]
CC1=C(C(=O)Nc2cccc(Cl)c2)C2(CCCCCC2)OC1=O,-15.8%,.,.,.,-9.4%,-10.1%[46.1 µM]
COc1ccc(C(=O)CC(=O)c2ccc(C(C)(C)C)cc2)cc1,-9.5%,.,.,.,-20.0%,.
N#Cc1ccc(CO/N=C/c2ccccc2)cc1,-0.4%,?,40.9*,76.3*,1.4%,-0.6%
CCCCCNC(=O)c1ccc2c(c1)ncn2-c1ccc(OC)cc1,-18.4%,?,6.9,-7.5,i,?
COC(=O)c1cc(NC(=O)c2ccc(OC)cc2)c(=O)oc1C,-3.2%,-19.1%[46.1 µM],17.4,25.2,7.5%,13.1%
